Test results reported in PubChem BioAssay AID1159580 (chemical genetic matrix, 2015).
In all, about 5,500 compounds went through this assay and about 2,000 (36%) were called active. Inconclusive results (about 18%) are left out. Cut-off read from the data, not from the text of the source: active = normalized growth mostly below about 0.91 (no sharp cut-off); inconclusive = no clear call, values can overlap the other calls; inactive = mostly above about 0.92. The list shows a part of the results.

Assay: chemical genetic growth profiling, strain panel (AID 1159580);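 note: tested at 20 µM; growth read once vehicle control cultures reached saturation at 30 °C; 1 = growth at the plate median or of vehicle wells; lower values mean less growth of the strain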
Settings: S. cerevisiae deletion strains, growth OD

Measured: normalized growth

N#Cc1nccnc1Sc1ccc(Cl)cc1
inactive: locus YAL013W, strain DEP1, hits give low values 0.946 | locus YBR229C, strain ROT2, hits give low values 0.936 | locus YDL101C, strain DUN1, hits give low values 0.948 | locus YDR150W, strain NUM1, hits give low values 1.03 | locus YEL061C, strain CIN8, hits give low values 0.914 | locus YGR078C, strain PAC10, hits give low values 0.962 | locus YHR087W, strain rtc3, hits give low values 0.978 | locus YJL187C, strain SWE1, hits give low values 0.949 | locus YJR043C, strain POL32, hits give low values 0.993 | locus YJR075W, strain HOC1, hits give low values 0.986 | locus YKL190W, strain CNB1, hits give low values 0.932 | locus YML094W, strain GIM5, hits give low values 0.905 | locus YMR263W, strain SAP30, hits give low values 0.963 | locus YNL128W, strain TEP1, hits give low values 0.945 | locus YNL153C, strain GIM3, hits give low values 0.988 | locus YNL298W, strain CLA4 (second series), hits give low values 0.868 | locus YNR030W, strain Alg12, hits give low values 0.927 | locus YPL055C, strain LGE1, hits give low values 1.01 | locus YPL241C, strain CIN2, hits give low values 0.941
active: locus YHR030C, strain SLT2, hits give low values 0.537 | locus YLR039C, strain RIC1, hits give low values 0.698 | locus YLR058C, strain SHM2 (second series), hits give low values 0.929 | locus YLR085C, strain ARP6, hits give low values 0.686 | locus YLR262C, strain YPT6, hits give low values 0.729 | locus YMR219W, strain ESC1, hits give low values 0.93 | locus YNL322C, strain KRE1, hits give low values 0.925 | locus YPR135W, strain CTF4, hits give low values 0.556
